SF1 inhibitor: blocks the human nuclear receptor SF-1; Q13285; CHO-K1 Gal4-SF-1 LBD luciferase reporter; inhibition, % at 10 µM; actives 0.55% (n = 65,000); AID 525;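 active means inhibition above the mean inhibition of all tested compounds plus 3 SD, cut at about 48% in these data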
Target sequence (Q13285 whole entry, looked up, the tested form may be a part): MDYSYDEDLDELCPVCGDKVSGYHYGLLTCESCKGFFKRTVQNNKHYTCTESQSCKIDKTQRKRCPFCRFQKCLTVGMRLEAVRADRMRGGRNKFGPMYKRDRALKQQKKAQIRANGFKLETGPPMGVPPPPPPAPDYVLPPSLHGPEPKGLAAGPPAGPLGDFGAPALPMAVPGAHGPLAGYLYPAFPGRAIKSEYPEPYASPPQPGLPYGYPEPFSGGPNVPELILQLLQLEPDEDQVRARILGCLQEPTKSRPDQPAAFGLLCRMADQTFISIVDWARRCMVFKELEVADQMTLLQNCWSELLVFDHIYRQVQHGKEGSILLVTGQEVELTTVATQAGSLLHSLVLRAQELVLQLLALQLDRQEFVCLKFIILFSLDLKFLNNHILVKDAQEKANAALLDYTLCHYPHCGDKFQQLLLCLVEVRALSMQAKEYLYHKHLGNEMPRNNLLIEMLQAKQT
Each line names hits and unclear results; the compound was inactive in the other large screens. Shown is part of a subset that was picked to be rich in hits.

CCCN1C(=O)SC(CC(=O)Nc2ccc(Br)cc2)C1=O (stereo not drawn)	none
COc1cccc(NC(=O)CSc2ccc3nnc(-c4ccncc4)n3n2)c1	none
NC(=O)CSc1nnc(-c2ccoc2)o1	none
CC1CCCN(c2ncnc3c2cnn3-c2ccc(Cl)cc2)C1 (stereo not drawn)	SF1 inhibitor 85.5
CCCCSC1=C(C#N)C(c2ccccc2C)C(C(=O)OCC)C(=O)N1 (stereo not drawn)	none
COC(=O)C1=C(CSc2nnnn2C)NC(=O)NC1c1cc(C)ccc1C (stereo not drawn)	none
CCOC(=O)c1cnn(-c2nc(SC)nc3sc4c(c23)CCC4)c1N	none
Cn1ncc2c(Nc3ccc(-c4ccccc4)cc3)ncnc21	none
O=C(CCC1CCCCC1)NCc1ccncc1	none
Nc1cccc(-c2nc3ccc(N)cc3s2)c1	SF1 inhibitor 61
Cc1cc(C)cc(-n2cc3c(=O)n(C)c(=O)n(C)c3c2)c1	none
CCCCN(CC)C(=O)c1ccc(Cl)c(Cl)c1	none
COc1cc(NS(=O)(=O)c2ccc(C)cc2C)cc(OC)c1OC	SF1 inhibitor 62
COc1ccc2cc(C(=O)NCc3ccco3)c(=O)oc2c1	none
CCOc1ccc(C)cc1S(=O)(=O)Nc1cccnc1	none
Cn1nc(CC(=O)Nc2ccc3c(c2)OCCO3)c2ccccc2c1=O	SF1 inhibitor 62
COC(=O)CSc1nnc(-c2ccncc2)n1N	none
O=C(CNc1ccc(Oc2ccccc2)cc1)N1CCOCC1	none
O=C(O)c1cccc(COc2ccccc2Cl)c1	SF1 inhibitor 93.6
CCN1CCN(c2ncnc3c2cnn3-c2ccccc2)CC1	none
Cc1cc(C)n2c3c(c(C#N)c2n1)CCCC3	none
CC(=O)Cc1nsc(Nc2ccc3c(c2)OCCO3)n1	none
COc1ccc(CCNc2oc(COc3ccccc3)nc2C#N)cc1	none
O=C(CSc1nnc(Cc2ccccc2)o1)N1CCOCC1	none
CCOC(=O)Cn1c(=O)oc2cc(S(=O)(=O)NCc3cccs3)ccc21	none
O=C(COc1ccccc1Cl)Nc1ccc(Cl)cn1	none
CN(C)c1nc(N)nc(-c2nc3ccccc3s2)n1	none
CCOC(=O)NCCc1ccc(OC)cc1	none
Cc1ccc(-c2ccc(OCC(=O)N3CCOCC3)cc2)cc1	none
Cc1noc(C)c1CSc1nc2ccccc2s1	none
CCC(=O)Nc1ccc(N2CCN(C(=O)c3ccccc3C)CC2)cc1	none
COc1cccc(CNC(=O)c2nnn(CC(=O)Nc3ccc(C)c(C)c3)c2N)c1	SF1 inhibitor 56
CCOC(=O)C1=C(Cn2cnc3ccccc32)NC(=O)NC1c1cc(C)ccc1C (stereo not drawn)	SF1 inhibitor 59
Cc1cc(=O)[nH]c(N2CCCC2)n1	none
Cn1c(C(C#N)C(=O)c2ccco2)nc2ccccc21 (stereo not drawn)	none
CCOC(=O)C1=C(C)Nc2ncnn2C1/C=C/c1ccccc1 (stereo not drawn)	none
CCOC(=O)Cn1c(CN2CC(C)OC(C)C2)nc2c1c(=O)n(C)c(=O)n2C (stereo not drawn)	none
NC(=O)c1ccsc1NC(=O)COc1ccccc1	none
Cc1sc(NC(=O)c2ccco2)c(C(c2cccnc2)N2CCN(c3ccc(F)cc3)CC2)c1C (stereo not drawn)	SF1 inhibitor 48.4
O=C1c2ccccc2C(=O)N1CCN1CCc2ccccc21	none
O=C1c2ccccc2C(=O)N1CCCSc1nc2ccccc2o1	none
O=C(O)c1cc2nc(-c3ccccc3)cc(C(F)(F)F)n2n1	none
Cn1cnnc1SCc1ccc(C#N)cc1Cl	none
Cc1nn(-c2ccccc2)c2sc(C(=O)OC3CCOC3=O)cc12 (stereo not drawn)	none
Cc1occc1C(=O)N1CCN(c2ccc(Cl)c(Cl)c2)CC1	SF1 inhibitor 55.8
COc1cccc(-c2csc(NC(=O)C3CC3)n2)c1	none
CC(NC(=O)c1cc2ccccc2o1)c1cccs1 (stereo not drawn)	none
CC(C)OC(=O)Cn1c(=O)oc2ccccc21	none
O=C(NCc1ccccc1)c1noc2c1CCCCC2	none
O=c1cc(O)nc2n1CCCS2	none
COc1cc(SC)ccc1C(=O)Nc1ccccc1C#N	none
O=c1c2ccccc2cnn1-c1nc2ccccc2s1	SF1 inhibitor 90
COc1cc(CSc2nnnn2-c2ccc(C)cc2)cc(OC)c1OC	SF1 inhibitor 62.0
O=C(NCCN1CCN(c2ccccc2F)CC1)C1CC(=O)N(C2CCCC2)C1 (stereo not drawn)	none
CCCC(=O)N1CCN(c2ccc(NC(=O)c3cc4ccccc4o3)cc2Cl)CC1	SF1 inhibitor 48.2
Cc1ccc2[nH]c(-c3cccc(N)c3)cc2c1	none
C=CCN(C(=O)Cn1nnc2ccccc21)C(C(=O)NCCOC)c1ccc(OC)cc1OC (stereo not drawn)	none
COc1ccc(OCc2ccc(C(=O)O)cc2)cc1	none
CS(=O)(=O)c1nc(-c2ccccc2)cc(C(F)(F)F)n1	SF1 inhibitor 52
Fc1cc(F)c2nc(N3CCCCC3)sc2c1	none
CCC(=O)c1ccccc1OCCSc1nc(C)cc(=O)[nH]1	none

High-throughput results (PubChem BioAssay)
